ChEMBL document CHEMBL1961873, “Compounds: GSK PKIS; Assays: Nanosyn kinase panel” (2012)
Several values for one entry are separate records, joined by “and”; a condition that tells them apart may be missing. Equal entries are not always repeated.

Experiments:
[1] = biological target: Tyrosine-protein kinase Fyn (Homo sapiens) (UniProt P06241); conditions: at 1 µM
[2] = biological target: Tyrosine-protein kinase HCK (Homo sapiens) (UniProt P08631); conditions: at 0.1 µM
[3] = biological target: Tyrosine-protein kinase HCK (Homo sapiens) (UniProt P08631); conditions: at 1 µM
[4] = biological target: Insulin-like growth factor 1 receptor (Homo sapiens) (UniProt P08069); conditions: at 0.1 µM
Sequence of Insulin-like growth factor 1 receptor (Homo sapiens) (P08069 31-736 limits assumed): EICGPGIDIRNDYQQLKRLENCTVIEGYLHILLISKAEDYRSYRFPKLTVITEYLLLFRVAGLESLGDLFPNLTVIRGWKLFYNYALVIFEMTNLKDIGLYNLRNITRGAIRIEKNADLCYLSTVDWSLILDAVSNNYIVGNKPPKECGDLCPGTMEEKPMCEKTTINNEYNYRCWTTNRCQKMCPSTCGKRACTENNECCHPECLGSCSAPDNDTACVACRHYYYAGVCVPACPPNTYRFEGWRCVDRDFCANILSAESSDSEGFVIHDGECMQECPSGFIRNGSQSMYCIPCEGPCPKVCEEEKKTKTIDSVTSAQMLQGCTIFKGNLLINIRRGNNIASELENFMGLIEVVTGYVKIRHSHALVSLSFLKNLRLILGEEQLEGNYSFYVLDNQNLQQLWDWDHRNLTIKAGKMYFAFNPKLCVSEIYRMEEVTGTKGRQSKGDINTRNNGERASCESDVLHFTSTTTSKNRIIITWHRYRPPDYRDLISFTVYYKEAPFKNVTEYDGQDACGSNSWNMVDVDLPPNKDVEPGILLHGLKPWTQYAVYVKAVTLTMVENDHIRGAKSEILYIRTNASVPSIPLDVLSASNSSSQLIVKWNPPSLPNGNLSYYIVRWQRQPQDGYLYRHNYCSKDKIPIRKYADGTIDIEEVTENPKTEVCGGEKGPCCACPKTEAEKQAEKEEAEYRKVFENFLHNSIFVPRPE
Sequence of Insulin-like growth factor 1 receptor (Homo sapiens) (P08069 741-1367 limits assumed): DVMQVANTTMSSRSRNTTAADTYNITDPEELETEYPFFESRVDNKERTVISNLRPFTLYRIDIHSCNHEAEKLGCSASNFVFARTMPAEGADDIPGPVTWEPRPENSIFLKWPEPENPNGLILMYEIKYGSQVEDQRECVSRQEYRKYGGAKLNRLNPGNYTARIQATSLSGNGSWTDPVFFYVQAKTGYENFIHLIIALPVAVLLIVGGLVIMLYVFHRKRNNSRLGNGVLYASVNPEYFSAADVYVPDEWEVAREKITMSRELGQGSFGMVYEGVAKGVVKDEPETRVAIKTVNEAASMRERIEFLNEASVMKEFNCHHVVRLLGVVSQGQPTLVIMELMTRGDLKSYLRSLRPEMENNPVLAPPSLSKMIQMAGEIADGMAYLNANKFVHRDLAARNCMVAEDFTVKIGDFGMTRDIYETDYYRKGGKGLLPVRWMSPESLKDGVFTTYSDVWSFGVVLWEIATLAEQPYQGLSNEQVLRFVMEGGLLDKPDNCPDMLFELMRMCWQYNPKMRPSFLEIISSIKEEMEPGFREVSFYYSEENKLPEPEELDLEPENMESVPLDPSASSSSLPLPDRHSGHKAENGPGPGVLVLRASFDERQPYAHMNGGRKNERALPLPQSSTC

[5] = biological target: Insulin-like growth factor 1 receptor (Homo sapiens) (UniProt P08069); conditions: at 1 µM
[6] = biological target: Insulin receptor (Homo sapiens) (UniProt P06213); conditions: at 0.1 µM
Sequence of Insulin receptor (Homo sapiens) (P06213 28-758 limits assumed): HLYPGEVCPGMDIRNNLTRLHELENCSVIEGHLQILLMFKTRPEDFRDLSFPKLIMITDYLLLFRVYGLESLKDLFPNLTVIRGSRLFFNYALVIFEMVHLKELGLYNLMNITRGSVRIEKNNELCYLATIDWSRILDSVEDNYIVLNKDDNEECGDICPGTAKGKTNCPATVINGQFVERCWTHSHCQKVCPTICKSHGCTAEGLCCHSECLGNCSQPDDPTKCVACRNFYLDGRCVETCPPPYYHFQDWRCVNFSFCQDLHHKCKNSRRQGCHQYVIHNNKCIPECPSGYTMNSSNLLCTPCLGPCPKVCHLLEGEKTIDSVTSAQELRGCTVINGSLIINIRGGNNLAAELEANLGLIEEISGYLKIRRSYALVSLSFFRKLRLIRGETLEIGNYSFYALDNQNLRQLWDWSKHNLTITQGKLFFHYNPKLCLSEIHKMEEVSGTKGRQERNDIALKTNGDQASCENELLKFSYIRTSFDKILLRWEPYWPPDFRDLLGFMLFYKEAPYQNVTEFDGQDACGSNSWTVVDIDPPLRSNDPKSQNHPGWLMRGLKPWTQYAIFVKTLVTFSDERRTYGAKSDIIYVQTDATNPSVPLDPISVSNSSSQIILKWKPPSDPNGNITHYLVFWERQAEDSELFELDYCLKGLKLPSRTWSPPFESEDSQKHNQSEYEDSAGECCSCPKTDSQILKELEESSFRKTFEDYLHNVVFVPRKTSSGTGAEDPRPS
Sequence of Insulin receptor (Homo sapiens) (P06213 763-1382 limits assumed): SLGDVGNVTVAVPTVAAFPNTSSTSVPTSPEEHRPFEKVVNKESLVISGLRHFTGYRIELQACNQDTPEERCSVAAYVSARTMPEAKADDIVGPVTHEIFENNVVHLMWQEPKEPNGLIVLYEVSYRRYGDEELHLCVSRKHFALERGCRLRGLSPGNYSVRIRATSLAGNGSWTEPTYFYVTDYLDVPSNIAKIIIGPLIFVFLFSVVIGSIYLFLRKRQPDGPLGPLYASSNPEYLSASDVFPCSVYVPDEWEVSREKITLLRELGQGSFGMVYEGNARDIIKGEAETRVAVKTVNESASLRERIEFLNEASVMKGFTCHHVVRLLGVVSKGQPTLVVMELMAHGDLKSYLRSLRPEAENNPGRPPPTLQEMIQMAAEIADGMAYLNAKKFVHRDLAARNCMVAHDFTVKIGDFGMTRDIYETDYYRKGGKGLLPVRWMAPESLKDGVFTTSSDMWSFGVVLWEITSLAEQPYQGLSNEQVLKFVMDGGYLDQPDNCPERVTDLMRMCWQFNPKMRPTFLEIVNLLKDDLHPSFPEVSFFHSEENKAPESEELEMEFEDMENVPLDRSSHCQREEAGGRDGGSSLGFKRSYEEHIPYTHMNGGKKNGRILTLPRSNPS

[7] = biological target: Insulin receptor (Homo sapiens) (UniProt P06213); conditions: at 1 µM
[8] = biological target: Insulin receptor-related protein (Homo sapiens) (UniProt P14616); conditions: at 0.1 µM
Sequence of Insulin receptor-related protein (Homo sapiens) (P14616 27-742 limits assumed): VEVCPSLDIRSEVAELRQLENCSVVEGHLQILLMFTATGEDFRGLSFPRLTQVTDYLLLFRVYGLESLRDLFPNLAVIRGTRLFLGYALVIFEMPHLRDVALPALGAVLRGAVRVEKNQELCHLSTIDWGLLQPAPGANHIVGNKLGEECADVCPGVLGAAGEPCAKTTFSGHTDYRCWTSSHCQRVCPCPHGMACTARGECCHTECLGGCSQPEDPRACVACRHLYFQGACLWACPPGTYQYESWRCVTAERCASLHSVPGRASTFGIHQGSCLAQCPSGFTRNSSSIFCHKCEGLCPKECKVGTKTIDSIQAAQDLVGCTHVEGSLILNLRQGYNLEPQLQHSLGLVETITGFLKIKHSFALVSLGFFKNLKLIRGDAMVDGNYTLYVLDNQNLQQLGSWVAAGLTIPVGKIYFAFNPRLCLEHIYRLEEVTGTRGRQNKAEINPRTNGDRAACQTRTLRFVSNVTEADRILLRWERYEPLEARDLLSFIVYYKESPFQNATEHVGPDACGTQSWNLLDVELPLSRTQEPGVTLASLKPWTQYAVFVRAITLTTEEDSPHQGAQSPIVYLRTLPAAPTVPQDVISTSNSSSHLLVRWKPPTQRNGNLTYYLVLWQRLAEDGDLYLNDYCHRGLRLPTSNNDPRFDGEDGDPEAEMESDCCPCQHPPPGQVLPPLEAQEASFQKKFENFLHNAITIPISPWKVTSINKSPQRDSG
Sequence of Insulin receptor-related protein (Homo sapiens) (P14616 747-1297 limits assumed): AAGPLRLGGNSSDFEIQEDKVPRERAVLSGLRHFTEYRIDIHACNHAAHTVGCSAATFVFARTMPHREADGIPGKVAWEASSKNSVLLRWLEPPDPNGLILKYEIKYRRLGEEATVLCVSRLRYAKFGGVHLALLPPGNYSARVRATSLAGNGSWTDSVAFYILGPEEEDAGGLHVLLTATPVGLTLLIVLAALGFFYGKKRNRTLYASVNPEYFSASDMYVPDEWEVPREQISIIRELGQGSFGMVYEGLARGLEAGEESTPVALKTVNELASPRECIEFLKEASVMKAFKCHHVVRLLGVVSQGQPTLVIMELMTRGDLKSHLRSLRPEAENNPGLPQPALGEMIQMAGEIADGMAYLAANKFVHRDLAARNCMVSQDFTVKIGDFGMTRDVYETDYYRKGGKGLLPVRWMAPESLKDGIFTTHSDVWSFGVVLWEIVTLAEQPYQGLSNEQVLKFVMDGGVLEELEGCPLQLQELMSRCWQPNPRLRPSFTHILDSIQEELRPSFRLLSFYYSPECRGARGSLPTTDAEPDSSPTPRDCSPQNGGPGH

[9] = biological target: Insulin receptor-related protein (Homo sapiens) (UniProt P14616); conditions: at 1 µM
[10] = biological target: T1, Tyrosine-protein kinase ITK/TSK (Homo sapiens) (UniProt Q08881); conditions: at 0.1 µM;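 also: mean percent inhibition of ITK from the GSK PKIS screen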
T1 sequence (whole entry): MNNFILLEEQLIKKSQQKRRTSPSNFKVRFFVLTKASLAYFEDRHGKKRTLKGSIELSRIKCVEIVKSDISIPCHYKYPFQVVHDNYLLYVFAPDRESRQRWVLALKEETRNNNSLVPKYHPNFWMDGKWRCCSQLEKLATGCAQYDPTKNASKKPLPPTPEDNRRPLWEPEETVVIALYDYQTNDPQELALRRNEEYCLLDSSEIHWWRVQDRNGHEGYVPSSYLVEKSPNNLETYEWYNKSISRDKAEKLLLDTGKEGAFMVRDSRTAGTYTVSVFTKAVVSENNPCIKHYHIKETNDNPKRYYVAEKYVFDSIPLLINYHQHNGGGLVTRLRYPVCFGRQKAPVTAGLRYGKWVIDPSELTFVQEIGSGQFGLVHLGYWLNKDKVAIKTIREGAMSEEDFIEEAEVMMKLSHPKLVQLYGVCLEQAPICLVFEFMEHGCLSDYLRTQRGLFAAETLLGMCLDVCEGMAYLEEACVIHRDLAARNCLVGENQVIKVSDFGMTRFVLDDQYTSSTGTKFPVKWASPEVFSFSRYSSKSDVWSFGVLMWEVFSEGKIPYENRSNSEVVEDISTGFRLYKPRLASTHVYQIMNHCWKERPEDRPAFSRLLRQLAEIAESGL

Sequence of Tyrosine-protein kinase HCK (Homo sapiens) (P08631 2-526 limits assumed): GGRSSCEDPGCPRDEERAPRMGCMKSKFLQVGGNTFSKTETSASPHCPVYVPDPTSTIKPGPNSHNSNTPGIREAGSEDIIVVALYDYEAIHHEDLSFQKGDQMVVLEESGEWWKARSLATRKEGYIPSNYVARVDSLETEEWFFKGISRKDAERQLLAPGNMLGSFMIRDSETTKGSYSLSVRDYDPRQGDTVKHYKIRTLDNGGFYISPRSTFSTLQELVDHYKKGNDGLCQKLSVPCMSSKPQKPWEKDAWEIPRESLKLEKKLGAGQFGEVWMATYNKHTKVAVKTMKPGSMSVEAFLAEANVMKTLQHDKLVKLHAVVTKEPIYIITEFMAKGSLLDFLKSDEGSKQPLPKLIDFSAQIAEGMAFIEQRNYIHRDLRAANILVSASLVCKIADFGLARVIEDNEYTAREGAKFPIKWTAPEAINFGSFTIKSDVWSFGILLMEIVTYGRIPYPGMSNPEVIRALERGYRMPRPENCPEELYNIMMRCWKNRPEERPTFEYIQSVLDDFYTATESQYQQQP
Sequence of Tyrosine-protein kinase Fyn (Homo sapiens) (P06241 2-537 limits assumed): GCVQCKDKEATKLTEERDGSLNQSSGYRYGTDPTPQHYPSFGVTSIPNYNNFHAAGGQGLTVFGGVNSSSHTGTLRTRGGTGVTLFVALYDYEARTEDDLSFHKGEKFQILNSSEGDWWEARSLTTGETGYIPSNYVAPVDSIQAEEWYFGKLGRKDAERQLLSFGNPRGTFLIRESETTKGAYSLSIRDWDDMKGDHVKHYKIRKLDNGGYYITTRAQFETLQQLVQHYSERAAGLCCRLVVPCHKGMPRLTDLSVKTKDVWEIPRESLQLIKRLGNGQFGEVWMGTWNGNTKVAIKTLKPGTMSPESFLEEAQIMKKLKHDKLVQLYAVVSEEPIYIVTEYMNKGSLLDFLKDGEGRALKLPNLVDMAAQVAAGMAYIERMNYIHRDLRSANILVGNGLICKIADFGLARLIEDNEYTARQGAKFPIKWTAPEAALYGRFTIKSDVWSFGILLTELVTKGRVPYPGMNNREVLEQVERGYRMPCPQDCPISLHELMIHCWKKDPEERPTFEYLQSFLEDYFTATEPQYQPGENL

| Structure (SMILES) | inhibition [1] | inhibition [2] | inhibition [3] | inhibition [4] | inhibition [5] | inhibition [6] | inhibition [7] | inhibition [8] | inhibition [9] | inhibition [10] |
| --- | --- | --- | --- | --- | --- | --- | --- | --- | --- | --- |
| Cn1c(-c2nonc2N)nc2cnccc21 | 2.28% | 6.35% | 6.33% | 1.93% | 3.66% | 5.09% | 6.68% | 2.16% | -0.85% | 1.03% |
| CCCNc1cccc(-n2ncc3c(N/N=C/c4ccncc4)ncnc32)c1 | 52.8% | 7.22% | 35.8% | 0.75% | -0.01% | 1.6% | 0.96% | 0.19% | 1.63% | 6.02% |
| CCOc1ccc2c(-c3ccnc(Nc4cc(OC)cc(C(F)(F)F)c4)n3)cnn2n1 | 13.1% | 3.74% | 4.95% | 8.6% | 7.42% | -0.85% | 1.65% | -0.39% | 0.03% | 0.24% |
| CN(c1ccc(NC(=O)NCCN2CCOCC2)cc1)c1ccnc(Nc2ccc(CS(C)(=O)=O)cc2)n1 | 1.63% | 1.67% | 13.6% | 3.76% | 4.94% | 0.64% | 4% | 2.7% | 2.84% | 1.76% |
| CN1CCN(Cc2ccc(-c3cc4ncnc(Nc5ccc(OCc6cccc(F)c6)c(Cl)c5)c4s3)o2)CC1 | 9.29% and 9.99% | 3.14% and 4.38% | 7.61% and 13.1% | -0.2% and 3.7% | 1.01% and 6.72% | 2.51% and 7.21% | 3.07% and 7.9% | 1.81% and 2.44% | 3.22% and 4.36% | 1.02% and 2.31% |
| Cc1nnc(-c2cccc(-c3ccc(C(=O)NCC4CC4)cc3)c2)o1 | 0.54% | 5.93% | 8.3% | 3.76% | 6.53% | 9.39% | 5.71% | 4.48% | 3.22% | 0.99% |
| CC1=C(C(=O)Nc2ccc3[nH]ncc3c2)C(c2ccc(F)cc2)N=C(c2ccc(C(F)(F)F)nc2)N1 (stereo not given) | 3.27% | 4.24% | 12.2% | 3.5% | 3.35% | 3.82% | 1.7% | 1.92% | 1.25% | 1.64% |
| Cc1cc(O)cc(C)c1/C=C/c1cncc(C(=O)OC(C)(C)C)c1 | 39.1% | 11.3% | 51.5% | 4.61% | 2.33% | 3.02% | 4.74% | 2.54% | 1.64% | 1.16% |
| O=C1Nc2ccccc2/C1=C1\CCc2cc(O)ccc21 | 7.65% | 6.34% | 14.6% | 4.61% | 12.5% | 7.96% | 23% | 3.81% | 2.83% | 3.68% |
| NS(=O)(=O)c1cccc(N/C=C2\C(=O)Nc3ccccc32)c1 | 4.25% | 6.87% | 17.6% | 2.44% | 5.81% | 5.3% | 11.9% | 2.22% | 2.55% | 1.13% |
| CS(=O)(=O)CCNCc1ccc(-c2ccc3ncnc(Nc4ccc(OCc5ccccc5)cc4)c3c2)o1 | 14.9% | 7.13% | 14.3% | 1.22% | 2.03% | -0.92% | 2.86% | 1.91% | 2.07% | 0.71% |
| COc1cccc(Nc2nccc(-c3cnn4ncccc34)n2)c1 | 16.2% | 7.25% | 17.4% | 14.5% | 52.4% | 10.9% | 54.2% | 3.8% | 15.4% | 1.26% |
| CCN1CCC(C(=O)Nc2n[nH]c3nnc(-c4cccc(F)c4F)cc23)CC1 | 0.66% | 0.33% | 0.65% | -0.72% | -1.06% | -0.08% | 1.38% | -1.17% | -1.67% | 0.47% |
| CS(=O)(=O)Nc1ccc(-c2cc(-c3ccccc3)cc(C(N)=O)c2N)cc1 | -0.83% | 2.58% | 4.51% | 15.8% | 8.99% | 4.43% | 3.29% | -1.45% | 0.85% | 0.8% |
| COc1cc2c(cc1Nc1nc(Nc3cccc(F)c3C(N)=O)c3cc[nH]c3n1)N(C(=O)CN1CCN(C(C)C)CC1)CC2 | 2.53% | 1.66% | 2.73% | 57.8% | 87.7% | 69.1% | 88.2% | 6.85% | 44.3% | 1.77% |
